Experimental data: PubChem BioAssay AID1159580 (chemical genetic matrix, 2015)
Values joined by “and” are separate entries in the source; they are usually repeats but may differ in a detail not shown here. Equal entries are not always repeated. The campaign covered roughly 5,500 compounds. About 2,000 (36%) were called active. Inconclusive results (about 18%) are left out. Cut-off read from the data, not from the text of the source: active = normalized growth mostly below about 0.91 (no sharp cut-off); inconclusive = no clear call, values can overlap the other calls; inactive = mostly above about 0.92. The list shows a part of the results.

Experiment: chemical genetic growth profiling, strain panel (AID 1159580);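 note: tested at 20 µM; growth read once vehicle control cultures reached saturation at 30 °C; 1 = growth at the plate median or of vehicle wells; lower values mean less growth of the strain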
Conditions: S. cerevisiae deletion strains, growth OD

Measured: normalized growth

CC[N+](C)(C)c1cccc(O)c1
inactive: locus YAL013W, strain DEP1, hits give low values 0.992 and 1.06 | locus YAL021C, strain ccr4, hits give low values 1.02 | locus YAL026C, strain drs2, hits give low values 0.993 | locus YAL030W, strain snc1, hits give low values 1.01 | locus YAL040C, strain CLN3, hits give low values 0.997 | locus YBL061C, strain skt5, hits give low values 1 | locus YBR009C, strain hhf1, hits give low values 0.964 | locus YBR021W, strain FUR4, hits give low values 0.996 | locus YBR023C, strain chs3, hits give low values 1.02 | locus YBR171W, strain sec66, hits give low values 1 | locus YBR229C, strain ROT2, hits give low values 0.983 | locus YBR231C, strain swc5, hits give low values 1.03 | locus YBR279W, strain paf1, hits give low values 1.01 | locus YCL011C, strain gbp2, hits give low values 1.02 | locus YCL016C, strain dcc1, hits give low values 1.02 | locus YCL029C, strain bik1, hits give low values 0.966 | locus YCL061C, strain MRC1 (second series), hits give low values 1 | locus YCL061C, strain MRC1, hits give low values 1.02 | locus YCL069W, strain vba3, hits give low values 1.01 | locus YCR088W, strain abp1, hits give low values 1.01 | locus YDL005C, strain med2, hits give low values 1.02 | locus YDL035C, strain GPR1, hits give low values 1.01 | locus YDL040C, strain nat1, hits give low values 1.01 | locus YDL074C, strain BRE1, hits give low values 0.984 | locus YDL101C, strain DUN1, hits give low values 0.979 | locus YDL134C, strain PPH21, hits give low values 0.984 | locus YDL185W, strain tfp1, hits give low values 0.972 | locus YDL192W, strain arf1, hits give low values 0.992 | locus YDR001C, strain nth1, hits give low values 1 | locus YDR069C, strain doa4, hits give low values 1.02 | locus YDR101C, strain arx1, hits give low values 0.966 | locus YDR137W, strain rgp1, hits give low values 1.04 | locus YDR150W, strain NUM1, hits give low values 0.996 and 1 | locus YDR159W, strain sac3, hits give low values 0.993 | locus YDR162C, strain NBP2, hits give low values 0.999 | locus YDR195W, strain ref2 1.01 | locus YDR297W, strain sur2, hits give low values 1.01 | locus YDR318W, strain mcm21, hits give low values 0.971 | locus YDR334W, strain swr1, hits give low values 1.01 | locus YDR335W, strain msn5, hits give low values 1.01 | locus YDR363W, strain ESC2, hits give low values 1.01 | locus YDR388W, hits give low values 0.978 | locus YDR392W, strain spt3, hits give low values 0.92 | locus YDR502C, strain sam2, hits give low values 0.975 | locus YEL003W, strain gim4, hits give low values 0.995 | locus YEL037C, strain rad23, hits give low values 0.999 | locus YEL061C, strain CIN8 (second series), hits give low values 1.01 | locus YEL061C, strain CIN8, hits give low values 0.994 | locus YER002W, strain NOP16, hits give low values 0.998 | locus YER015W, strain faa2, hits give low values 0.999 | locus YER016W, strain bim1, hits give low values 1.01 | locus YER110C, hits give low values 0.97 | locus YER111C, strain swi4, hits give low values 0.998 | locus YER155C, strain BEM2 (second series), hits give low values 1.02 | locus YER155C, strain BEM2, hits give low values 0.949 | locus YER167W, strain BCK2, hits give low values 0.995 | locus YFR010W, strain ubp6, hits give low values 1 | locus YGL078C, strain dbp3, hits give low values 0.982 | locus YGL086W, strain mad1, hits give low values 1 | locus YGL167C, strain pmr1, hits give low values 1.01 | locus YGL173C, strain kem1, hits give low values 1.02 | locus YGL227W, strain vid30, hits give low values 1.02 | locus YGL240W, strain doc1, hits give low values 1.03 | locus YGL248W, strain PDE1, hits give low values 0.997 | locus YGL253W, strain hxk2, hits give low values 1.02 | locus YGR078C, strain PAC10, hits give low values 0.995 and 0.986 | locus YGR135W, strain pre9, hits give low values 0.973 | locus YGR229C, strain SMI1, hits give low values 1.01 | locus YGR252W, strain gcn5, hits give low values 1.06 | locus YHR013C, strain ard1, hits give low values 1.06 | locus YHR027C, strain rpn1, hits give low values 1.01 | locus YHR030C, strain SLT2, hits give low values 0.988 and 1.01 | locus YHR079C, strain IRE1 (second series), hits give low values 0.982 | locus YHR079C, strain IRE1, hits give low values 0.99 | locus YHR094C, strain hxt1, hits give low values 0.976 | locus YHR129C, strain ARP1, hits give low values 0.987 | locus YHR142W, strain chs7, hits give low values 1 | locus YHR200W, strain rpn10, hits give low values 0.968 | locus YIL066C, strain RNR3, hits give low values 0.985 | locus YIL073C, strain SPO22, hits give low values 0.982 | locus YIL125W, strain kgd1, hits give low values 0.997 | locus YIR030C, strain dcg1, hits give low values 0.974 | locus YJL092W, strain hpr5, hits give low values 1.01 | locus YJL095W, strain BCK1 (second series), hits give low values 1.01 | locus YJL095W, strain BCK1, hits give low values 0.973 and 1.02 | locus YJL115W, strain asf1, hits give low values 1.01 | locus YJL129C, strain trk1, hits give low values 1.02 | locus YJL134W, strain LCB3, hits give low values 0.991 | locus YJL154C, strain vps35, hits give low values 1 | locus YJL164C, strain tpk1, hits give low values 0.996 | locus YJL166W, strain qcr8, hits give low values 1.04 | locus YJL168C, strain set2, hits give low values 0.979 | locus YJL187C, strain SWE1 (second series), hits give low values 0.977 | locus YJL187C, strain SWE1, hits give low values 1.01 | locus YJR043C, strain POL32, hits give low values 0.984 | locus YJR066W, strain TOR1, hits give low values 0.931
